Source: PubChem
hcDAF12 agonist: activators of H. contortus DAF-12 nuclear receptor | HEK293 hcDAF-12 lit1-tk-luc reporter, luminescence; 0% DMSO, 100% Δ7-dafachronic acid | activation, % at 6.8 µM | 1.4% of 370,000 active;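 active = activation above the mean of all tested compounds plus 3 SD, cut at about 5.5% in these data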;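 also: 100% = response to 3 µM Δ7-dafachronic acid high control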
hgDAF12 agonist: activates the H. glycines DAF-12 receptor ligand-binding domain. HEK293 GAL4-hgDAF12 UAS-luciferase reporter, agonist luminescence; normalized to butyrate control. activation, % at 6.8 µM. 1.8% of 370,000 active;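 active = activation above a cutoff set at the mean of all screened compounds plus 3 SD, cut at about 10% in these data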;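 also: 0% = DMSO wells and 100% = sodium butyrate wells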
DAX1 inh-1: inhibitors of DAX1 repression of SF-1 activated StAR promoter. HEK293T StAR-luciferase reporter, SF-1/DAX-1 repression relief. inhibition, % at 6.8 µM. 1.1% of 370,000 active. AID 652010;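 active = inhibition above the mean over all tested compounds plus 3 SD, cut at about 3.6% in these data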;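 also: 0% = DAX-1 cells with DMSO and 100% = cells lacking DAX-1 with DMSO; higher inhibition means more luminescence from relief of DAX-1 repression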
ssDAF12 agonist: S. stercoralis DAF-12 activation, primary screen; HEK293 ssDAF-12/GRIP1 lit1-tk-luc reporter, luminescence; % of 3 µM dafachronic acid response; activation, % at 6.8 µM; 1% of 370,000 active;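 active = activation above the mean over all tested compounds plus 3 SD, cut at about 0.9% in these data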;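 also: 0% = DMSO-only wells and 100% = 3 µM delta7-dafachronic acid wells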
DAX1 inh-2: inhibitors of human orphan nuclear receptor DAX1 (NR0B1). inhibition, % at 6.75 µM. 0.99% of 340,000 active. AID 504766. P51843. HEK293 Gal4-DAX1 luciferase reporter, luminescence;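 active = inhibition above the mean over all tested compounds plus 3 SD, cut at about 4.2% in these data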;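 also: 0% = DAX1-transfected cells with DMSO and 100% = empty-vector control cells with DMSO; inhibition shows as a rise in luminescence from relieved DAX1 repression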
LXRb hcDAF ctr: counter-screen for hcDAF-12 agonists: agonists of human LXR-beta. shares compounds with hcDAF12 agonist. HEK293 Gal4-LXR tk-luc reporter, luminescence, 24 h; normalized: DMSO 0%, positive control 100%. activation, % at 6.8 µM. 3,400 tested, under 10 active. AID 743027;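 active = mean percent activation of the reporter above a cutoff set as the average over tested compounds plus their standard deviation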
Target sequence (P55055 whole entry, looked up, the tested form may be a part): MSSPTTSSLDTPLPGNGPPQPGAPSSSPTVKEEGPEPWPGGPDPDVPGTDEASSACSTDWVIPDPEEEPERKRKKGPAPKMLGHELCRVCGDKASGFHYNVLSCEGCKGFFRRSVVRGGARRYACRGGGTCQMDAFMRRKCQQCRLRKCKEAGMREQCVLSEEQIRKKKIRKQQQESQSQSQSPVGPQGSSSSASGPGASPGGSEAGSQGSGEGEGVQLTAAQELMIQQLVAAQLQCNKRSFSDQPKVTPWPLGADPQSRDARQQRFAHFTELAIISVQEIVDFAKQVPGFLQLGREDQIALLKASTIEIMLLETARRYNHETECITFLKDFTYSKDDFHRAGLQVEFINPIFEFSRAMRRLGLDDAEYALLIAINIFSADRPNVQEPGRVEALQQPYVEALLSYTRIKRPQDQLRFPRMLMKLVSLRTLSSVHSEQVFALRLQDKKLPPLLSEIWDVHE
hcDAF12 conf: hcDAF-12 agonism, confirmation assay; shares compounds with hcDAF12 agonist; HEK293 hcDAF-12 lit1-tk-luc reporter, luminescence; % of Δ7-dafachronic acid response; activation, % at 6.8 µM; 61% of 3,400 active; AID 743032;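 active = mean activation across triplicate tests above the threshold derived from the earlier primary screen, cut at about 5.5% in these data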;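 also: 0% = DMSO only wells and 100% = 3 µM Δ7-dafachronic acid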
An asterisk follows results filed as active; . = no result shown. Shown are actives, neighbours in structure and some others; about 4.1% of the full set was active somewhere.

SMILES	hcDAF12 agonist	hgDAF12 agonist	DAX1 inh-1	ssDAF12 agonist	DAX1 inh-2	LXRb hcDAF ctr	hcDAF12 conf
COC(=O)C1=C(C)N(Cc2ccc(C(F)(F)F)cc2)C(=NCc2ccc3c(c2)OCO3)NC1c1cccc(Cl)c1 (stereo not drawn)	-3	-1	-2	-1	.	.	.
C(=C\c1nc(-c2ccncc2)no1)/c1ccccc1	5	10	2	0	2	.	.
CCN(CC)CCn1c(=N)n(CC(=O)c2ccc(C)cc2)c2ccccc21	8.2*	5	1	1.2*	3	0	5
CC(NC(=O)NNC(N)=S)(C(F)(F)F)C(F)(F)F	-1	0	0	-2	3	.	.
CC(=O)Nc1csc2ccccc12	2	3	2	0	0	.	.
COc1ccc(C(C#N)N2N=C(c3ccccc3)CC2c2ccccc2)cc1OC (stereo not drawn)	8.7*	7	2	0	2	0	2
CCC(C)Nc1nc(-c2c[nH]c3ccccc23)cs1 (stereo not drawn)	8.8*	7	0	1	1	0	5
CCOc1cccc(NC(=O)/C(C#N)=C\c2cn(CC(=O)O)c3ccccc23)c1	6.7*	-1	0	0	-1	0	4
COc1ccc(N2CCN(C(=O)c3ccc4nc(N5CCCCC5)sc4c3)CC2)cc1	1	8	3	0	4	.	.
CC(=O)c1cccc2c(O)c(C3=Nc4ccccc4C3=O)[nH]c12	6.6*	5	1	1.2*	0	1	7.1*
COC(=O)[C@]12C[C@H](CC(=O)NCc3ccccc3)C(=O)N(CCC3=CCCCC3)C1=C[C@H](C1CCCC1)O[C@@H]2C	2	0	-1	-2	.	.	.
Cc1cccc(NC(=O)COc2ccc(Br)cc2)n1	2	6	1	0	1	.	.
CCN(CC)CCCN1C(=O)C2=C(C1=O)C1N(C)c3ccccc3[C@@]13C[C@@H](CO)N(C(=O)CCC(=O)OC)C3=N2 (stereo partly drawn)	0	2	0	-2	.	.	.
c1ccc2c(c1)NC1(CCCCCC1)n1c-2nc2ccccc21	3	10	2	-1	1	.	.
O=C(NCCCc1ccccc1)OC1CC2CC1[C@H]1CCCCN1C2 (stereo partly drawn)	1	-1	1	-1	.	.	.
CCOc1ccc(-n2c(SCC(=O)Nc3ccc(S(=O)(=O)Nc4cc(C)nc(C)n4)cc3)nnc2-c2ccc(C)cc2)cc1	-2	-2	-1	-1	.	.	.
Cc1ccc(S(=O)(=O)N2c3ccc(F)cc3C[C@H]2CSc2ccccc2)cc1	-2	0	.	-1	.	.	.
O=S1(=O)CC2c3ccccc3CN2CN1Cc1ccccc1 (stereo not drawn)	2	-2	0	-1	.	.	.
CCOC(=O)N=Nc1c(O)n(C)c2ccccc12	7.3*	5	0	0	-1	0	2
Cc1ccc(-c2noc(-c3ccccc3F)n2)cc1	17*	12*	3.7*	2.1*	2	2	13*
COc1ccc(OC)c(C(=O)Nc2c(O)ccc3ccccc23)c1	7.0*	1	0	0	-1	0	6.1*
Cc1ccc(C2=Nc3ccccc3NC(C)(c3ccc(C)o3)C2)o1 (stereo not drawn)	15*	12*	1	1.4*	1	0	5.7*
CC(C)CNC(=O)C(=O)NCCCN1CCOCC1	1	-3	-1	-2	0	.	.
COCCCNC(=O)CCC(=O)NNc1nc2ccccc2c2nc(C)nn12	7.2*	1	0	0	1	0	3
Cc1cccc(N2CN=c3s/c(=C\c4ccccn4)c(=O)n3C2)c1	10*	0	0	1	1	0	0
SMILES	hcDAF12 agonist	hgDAF12 agonist	DAX1 inh-1	ssDAF12 agonist	DAX1 inh-2	LXRb hcDAF ctr	hcDAF12 conf
CC(C)n1nnnc1C1c2ccccc2C(=O)N1Cc1ccc(F)cc1 (stereo not drawn)	0	-4	-1	0	.	.	.
C[C@H]1CCC/C=C/C(=O)c2c(cc(O)c(Cl)c2O)CC(=O)O1	1	-9	-3	-1	.	.	.
COc1ccc(NC(=O)C(c2ccccn2)N(C(C)=O)c2ccc(C)cc2)cc1 (stereo not drawn)	10*	4	1	1.6*	-1	0	4
O=C(CCn1c(=S)oc2ccccc21)Nc1cccc(F)c1	7.5*	-1	0	-1	-1	-1	-2
O=C1OCC(CO)(CO)N=C1NNc1ccccc1Cl	9.0*	1	1	1	0	0	2
Cc1ccc(C=Nc2ccccc2C(=O)Nc2ccccc2)cc1	0	-1	0	-1	0	.	.
COc1ccc(NC(=O)/C=C/c2ccccc2)cn1	8.5*	12*	2	-1	1	1	6.5*
O=S1(=O)CCC(N(N=Cc2ccco2)c2ccccc2)C1 (stereo not drawn)	0	-1	0	-2	.	.	.
Cc1ccc(/C=C/c2nnc(-c3ccccc3)o2)cc1	7.3*	9	2	1.7*	1	0	3
CCCn1c(/C=C/c2ccccc2)nc2ccccc21	6.6*	11*	3.6*	0	1	1	7.9*
CCOC(=O)c1sc(=NC(=O)c2cccs2)n(C)c1C	7.8*	17*	3	2.5*	1	2	23*
CN1CCCCC(NC(=O)c2cccc(F)c2)C1=O (stereo not drawn)	-1	-1	0	-1	.	.	.
C(=N\Nc1ncnc2ccccc12)/c1ccccc1	8.4*	15*	3	1.3*	0	1	8.5*
COc1ccc(-c2nc3c4ccccc4ccn3c2CN2CCCCC2)cc1	7.0*	4	0	-1	2	0	1
O=C(N/N=C/c1sc(N2CCCCC2)nc1-c1cccs1)C1CC1	-2	-1	-1	-2	-2	.	.
Cc1cc(/C=C2\Cc3ccccc3C2=O)c(C)n1-c1ccccc1	9.0*	8	1	1	-1	0	-1
Cc1ccccc1CS(=O)(=O)Cc1ccc(C(=O)Nc2ccccc2C)o1	0	3	0	-1	.	.	.
Cc1cccc(OCC(=O)Nc2ccc3c(C)cc(=O)oc3c2)c1	-2	-2	1	-1	1	.	.
